Bioassay records (PubChem)
Only a selection was taken, and hits are over-represented in it overall.
KDM5B inh – Primary screen for KDM5B Histone Demethylases FDH-coupled qHTS. 2.6% of 220,000 active. Potency, µM (doses to about 57.7 µM), most hits filed as inhibitors. KDM5B demethylase, FDH-coupled NADH fluorescence (FDH is formaldehyde dehydrogenase). Lysine-specific demethylase 5B (Homo sapiens), Q9UGL1; active = well fitted inhibition curve with a large enough effect; note: 0% is about no effect; nearly all actives have a fitted effect of over 70% in size
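Compound dilutions met 200 nM (final) KDM5BΔAP for 10 min at room temperature before substrate addition. The substrate mix held 12.5 µM H3K4me3 with cofactors 25 µM α-ketoglutarate and 50 µM Fe²⁺. NADH signal gain over 30 min defined activity.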
The depositor's hits bear a star; i = inactive. Potency is the fitted concentration of half-maximal effect.

SMILES	KDM5B inh
Nc1nnnn1CC(=O)N[C@@H]1COCC[C@@H]1Oc1ccc(F)cc1	i
CC(=O)N1CCN(C(=O)Cn2ccc3cc(Br)ccc32)CC1	i
CC(C)(C)OC(=O)COC(=O)c1ccc(CCNS(C)(=O)=O)cc1	i
CC[C@H]1CN(S(=O)(=O)c2ccc(OC)cc2)CC[C@H]1CC(=O)N1CCOCC1	i
Cc1cn2nc(C(=O)NC3CCCCC3)cc2c(N2CCCC2)n1	28µM*
CCN1CC(CNc2nccc(-c3c(C)nn(C)c3C)n2)CC1=O (stereo not given)	28µM*
COc1ccccc1-c1cc(C(=O)NCc2ccc(F)cc2)c2cnn(C)c2n1	89µM*
COc1ccccc1-c1cnc(Nc2ccc(CN3CCN(C)CC3)cc2)c2c1CCO2	35µM*
COc1cc(OC)cc(-c2nc(C3CC(=O)N(c4ccc(C)cc4)C3)no2)c1 (stereo not given)	32µM*
COc1ccc(CCNC(=O)c2c(C)noc2-c2ccccc2Cl)cc1OC	i
O=C(Cc1cccc(F)c1)NC1CCN(c2cc(-c3ccc(Cl)cc3)[nH]n2)CC1	i
CC(C)c1ccc([S+](=O)([O-])c2nnn3c2nc(N2CCC(F)CC2)c2ccccc23)cc1	i
COCc1noc(CCNc2cc(C)nc(-c3ccccc3O)n2)n1	22µM*
CC(C)(C)CC(=O)Nc1nc2c(s1)C[C@@H]1[C@](C)(CO)[C@H](O)CC[C@@]1(C)[C@@H]2CC(=O)NC1CCCCC1	i
O=C(NCC1CCCO1)c1ccc(Cn2ccn3nc4c(c3c2=O)CCCC4)cc1 (stereo not given)	i
COc1ccc(CNC(=O)c2cc3n(n2)CC(c2ccc4c(c2)OCO4)OC3)cc1OC (stereo not given)	25µM*
Cn1cc(-c2ccccc2Oc2ccccc2)c2nc(CN3CCOCC3)cn2c1=O	i
CCCc1noc(-c2ccn3c(CNC(=O)c4cc5ccccc5[nH]4)nnc3c2)n1	i
Cc1cc2cc(NS(=O)(=O)c3ccc(C(C)(C)C)cc3)ccc2[nH]1	i
Cc1cc(C(=O)NCc2ccc(F)cc2)c2c(C3CCNC3)noc2n1 (stereo not given)	i
CCCc1noc(-c2cn(C3CCN(C(=O)c4cc(F)ccc4F)CC3)nn2)n1	i
CCNc1c(NS(=O)(=O)c2cccc(F)c2)c(=O)oc2ccccc12	i
COc1ccccc1C(=O)N1CCCn2nc(C)c(-c3ccccc3OCc3ccccc3)c21	i
COc1ccc(-c2cnc(NC(=O)Cc3ccccc3)c3c2CCO3)cn1	i
O=C1CSc2ccc(C(=O)NCCc3ccccc3)cc2N1	i
SMILES	KDM5B inh
O=C(NC1CCCCCC1)C1CCCN(C(=O)Cc2c[nH]c3ccccc23)C1 (stereo not given)	i
Cc1ccc(-c2cccc(COc3cnc4c(ccn4CC(=O)O)c3)c2)cc1	35µM*
COc1cc(OC)cc(C(=O)N2CCC(c3n[nH]c(=O)n3-c3ccccc3)CC2)c1	i
COC(=O)C1=C(C)OC(=O)C1(NC(=O)c1ccccc1)C(F)(F)F (stereo not given)	i
O=C(NCCCN1CCCC1=O)C1CCC1	i
Cn1cnc2cc(-c3ccc(F)cc3)cc(C(=O)NCCc3ccccn3)c21	28µM*
C[S+](=O)([O-])c1ccc(-c2nc(C(=O)NCc3cccs3)n3ccccc23)cc1	i
O=C(CN1CCN(C(=O)c2cc(-c3ccccc3)n[nH]2)CC1)N1CCCCC1	i
Cc1ccc(S(=O)(=O)NCc2ccc(C(=O)N3CCN(c4cccc(C)c4C)CC3)cc2)cc1	i
OCC#CC[N+]1(CC#Cc2ccc(C#CC[N+]3(CC#CCO)CCCCC3)cc2)CCCCC1	i
CCN(CC)CCNC(=O)c1ccc(CSc2nc3ccncc3n2Cc2cccc(F)c2)cc1	i
CCN(CC)S(=O)(=O)c1ccc(Cl)c(C(=O)Nc2cccc3cccnc23)c1	i
CC(C)CCN1CCCCCCNC(=O)[C@@H]2CCC[C@@H]21	10µM*
COc1ccc(NC(=O)CCS(=O)(=O)c2ccc3c(c2)OCCO3)cc1Cl	i
O=C1CC(C(=O)O)C2(CCCCC2)O1 (stereo not given)	i
COC1CCC12CCN(C(=O)NC1CCCCC1)CC2 (stereo not given)	i
N#Cc1ccc(/C=N/Nc2ccccc2Cl)cc1	i
Cn1c(CCn2ccccc2=O)nc2cc(NS(=O)(=O)c3ccc(Cl)cc3)ccc21	i
CC1Cc2cc(/C=C3/SC(=S)N(C)C3=O)ccc2O1 (stereo not given)	i
COc1ccc(NC2=C(C(=O)N3CCOCC3)S(=O)(=O)c3ccccc32)cc1Cl	i
CCCCn1c(=O)[nH]c(=O)c2c1nc(CSc1nnnn1-c1ccc(C)cc1)n2CC	i
CN(CC(=O)Nc1ccc(Cl)c(C(F)(F)F)c1)C(=O)CN1CCCCC1	i
Cc1ccc2nc(-c3cccnc3)cc(C(=O)NC3CC3)c2c1	i
Cn1nc(C(=O)NCC2CCC2)c2ccccc2c1=O	i
CC(C)CCN1CCNC(=O)C1CC(=O)N(Cc1cnn(C)c1)C1CC1 (stereo not given)	16µM*
SMILES	KDM5B inh
O=C(C1CCCCC1)N1CC[C@](O)(c2ccccc2)[C@H](N2CCCC2)C1	8.9µM*
CCNC(=O)c1cccnc1OC1CCN(C(=O)c2ccccc2C)C1 (stereo not given)	i
CCC(CC)NC(=O)CCc1c(C)c2ccc(OC)cc2oc1=O	i
Cc1noc2c(-c3ccncc3)cc(-c3cccs3)nc12	5.6µM*
Cc1cccc(-n2nc(C)c(CCC(=O)N3CCSCC3)c2Oc2ccc(F)cc2F)c1	i
COc1ccc(CNC(=O)C2=C(c3ccccc3)c3cc(Cl)ccc3S(=O)(=O)N2C)c(OC)c1	i
Cc1ccc(CN2CCc3nc(C(=O)Nc4ccccc4)oc3CC2)cc1	35µM*
Cc1cc(C)cc(C(=O)Nc2ccc(C(=O)N(C)C)cc2)c1	i
CC(=O)N1CCN(c2ccc(NC(=O)COc3ccc(Cl)cc3C)cc2Cl)CC1	i
CCCCCSc1nc2c(c(=O)[nH]c(=O)n2C)n1CC(O)COc1ccc(CC)cc1 (stereo not given)	i
Cc1ccc(CN2C(=O)OC(c3cccc(NC(=O)Cc4ccccc4)c3)C2C(=O)NCC(C)C)cc1 (stereo not given)	i
O=[N+]([O-])c1ccc(NC(=S)Nc2ccc3c(c2)CCC3)cc1	i
CC1(COc2ccccc2)COc2ccc(C(=O)NCCOc3ccccc3)cc2N1 (stereo not given)	40µM*
Cc1ccc(-c2cc(N3CCC(CNC(=O)c4cccc(N(C)C)c4)CC3)n[nH]2)cc1	28µM*
O=C(Nc1ccc(Cl)cc1Cl)c1cccn2nccc12	32µM*
Cc1cc(=O)n(CC(=O)Nc2ccc(C(F)(F)F)cc2)c(N2CCc3ccccc3C2)n1	i
O=C(N/N=C/CCc1ccccc1)c1cccs1	i
O=C(NCCCN1CCOCC1)c1csc(Nc2cccc3ccccc23)n1	i
COc1cccc2cc(C(=O)OCC(=O)c3ccc(C)cc3)c(=O)oc12	i
CCCN1CCN(C(=O)c2cccc(C(F)(F)F)c2)CC1	i
O=C(NCc1ccc(OC(F)(F)F)cc1)C1CCN(S(=O)(=O)/C=C/c2ccccc2)CC1	i
Cc1ccc2[nH]c(=O)c(-c3noc(CCCC(=O)NCC(C)C)n3)cc2c1	i
COC[C@@H]1CN(S(=O)(=O)c2cc(F)cc(F)c2)C[C@H]1C(N)=O	i
CCCCN1CCN(C(=O)C2(c3ccc(NC(=O)C(C)C)cc3)CCCCC2)CC1	i
Cc1noc(C)c1-c1ccc2c(n1)CN(Cc1ccc(C(F)(F)F)cc1)C(=O)CO2	i
CN(C)c1ccc2ncc(Nc3ccccc3-c3ccccc3)n2n1	i
Cc1cc(C(=O)NCC2(COc3cccnc3)C[C@@H](O)[C@@H](O)C2)no1 (stereo not given in full)	i
